In assay [1] the target is Cell division control protein 42 homolog (Homo sapiens) (UniProt P60953). Put plainly: activated mutant Cdc42 GTP-binding inhibitors, dose response, biochemical, multiplex bead flow cytometry, Bodipy-FL-GTP (AID 1333;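 active = fitted half-maximal concentration within the tested dose range, moderate curve steepness, a statistically real signal drop, and little compound fluorescence or tag-binding interference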).
The target is the same in assay [2]. Put plainly: wildtype Cdc42 GTP-binding inhibitors, dose response, biochemical, multiplex bead flow cytometry, Bodipy-FL-GTP (AID 1334;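 active = fitted half-maximal concentration within the tested range, moderate curve steepness, significant signal drop, and little compound fluorescence or bead-linkage interference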). The note with it: bead-based flow cytometry, Bodipy-FL-GTP binding to GST-Cdc42; at 100 µM (top of the series) unless noted. (In general: Flow cytometry measures light scatter and fluorescence of single cells or particles in a stream.)

For assay [3], the target named is GTPase HRas (Homo sapiens) (UniProt P01112). Put plainly: inhibitors of GTP binding to wildtype Ras, dose response, biochemical, multiplex bead flow cytometry (AID 1335). The note with it: bead-based flow cytometry, Bodipy-GTP binding to GST-Ras; at 100 µM (top of the series) unless noted.
The subject of assay [4] is Ras-related protein Rab-7a (dog), GTP binding. Put plainly: Rab7 GTP binding inhibitors, potency, dose response, biochemical, wildtype, multiplex bead flow cytometry (AID 1336; call rule not given here).
Assay [5] concerns the target Ras-related C3 botulinum toxin substrate 1 (Homo sapiens) (UniProt P63000). Put plainly: wildtype Rac1 GTP binding inhibitors, dose response, biochemical, multiplex bead flow cytometry (AID 1340;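 active = dose curve with midpoint inside tested range, moderate steepness, plateau gap beyond fit error, low compound glow and bead-link interference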). The note with it: GST-Rac1 beads, Bodipy-FL-GTP binding; at 100 µM (top of the series) unless noted.
Assay [6] has as its target GTPase HRas (Homo sapiens) (UniProt P01112). Put plainly: activated Ras mutant GTP binding inhibitors, dose response, biochemical, multiplex bead flow cytometry (AID 1341;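 active = dose-response curve with midpoint inside the tested range, moderate steepness, significant amplitude and little compound fluorescence or bead-attachment interference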;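 also: GST-tagged constitutively activated Ras mutant immobilized on beads and multiplexed with other GTPases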).

Structures are written as SMILES. For part of these data: Potency and affinity values are given separately. Active and inactive are the calls of the source.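 The calls were made as follows, unless noted: active = fitted half-maximal concentration within 10 nM to 100 µM, steepness 0.5 to 2, significant signal drop, low assay interference; inactive = the rest.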

Chain of GTPase HRas (Homo sapiens) (P01112 whole entry, looked up): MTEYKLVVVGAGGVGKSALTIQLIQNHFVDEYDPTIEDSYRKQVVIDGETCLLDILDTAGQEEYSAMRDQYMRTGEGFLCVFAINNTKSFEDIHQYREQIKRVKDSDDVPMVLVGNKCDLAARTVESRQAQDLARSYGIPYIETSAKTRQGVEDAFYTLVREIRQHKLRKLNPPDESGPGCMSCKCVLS
Chain of Cell division control protein 42 homolog (Homo sapiens) (P60953 whole entry, looked up): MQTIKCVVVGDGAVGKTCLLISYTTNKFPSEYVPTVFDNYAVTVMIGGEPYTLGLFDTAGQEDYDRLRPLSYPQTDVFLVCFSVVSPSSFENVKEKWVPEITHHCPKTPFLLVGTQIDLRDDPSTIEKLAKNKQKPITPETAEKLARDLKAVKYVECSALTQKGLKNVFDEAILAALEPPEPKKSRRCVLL

Consider `Cc1ccc(N=Nc2c(N)[nH]n3c(=O)c4c(nc23)CCCC4)cc1`, for which the compound was called inactive in assay [1], in assay [4] and in assay [6]. For the same compound, the fluorescence, percent of control (lower = inhibition) in assay [2] was determined as 31.3%. The same compound showed a GTP binding, percent of control in assay [3] of 72.8%. Also, in assay [5], the GTP binding signal, raw median fluorescence (lower = inhibition) (MCF (arbitrary fluorescence units)) was 166.
As for `CS(=O)(=O)c1ccc(C(=O)OCc2nnc(-c3ccccc3)o2)cc1[N+](=O)[O-]`, the compound was called inactive in assay [1], in assay [4] and in assay [6]. In assay [2], the fluorescence, percent of control (lower = inhibition) is 22.4%. In assay [3], this compound came in with a GTP binding, percent of control of 81.7%. In assay [5], the GTP binding signal, raw median fluorescence (lower = inhibition) (MCF (arbitrary fluorescence units)) is 259.
With `O=S(=O)(N/N=C\c1cccnc1)c1ccccc1`, the compound was called inactive in assay [1], in assay [4] and in assay [6]. Moreover, in assay [2], the fluorescence, percent of control (lower = inhibition) came to 53.2%. The compound further yielded a GTP binding, percent of control in assay [3] of 67.9%. The GTP binding signal, raw median fluorescence (lower = inhibition) (MCF (arbitrary fluorescence units)) in assay [5] turned out to be 227.
Regarding `O=[N+]([O-])c1cccc(S(=O)(=O)N2CCCC2)c1`, the result in assay [1], in assay [4] and in assay [6] was inactive. In addition, in assay [2], the fluorescence, percent of control (lower = inhibition) turned out to be 52.4%. Further, the GTP binding, percent of control in assay [3] came to 63.8%. Moreover, the GTP binding signal, raw median fluorescence (lower = inhibition) (MCF (arbitrary fluorescence units)) in assay [5] amounted to 205.
As for `CCOc1cccc(Nc2cc3n(c(=O)n2)CCc2cc(OC)c(OC)cc2-3)c1`, the outcome in assay [1], in assay [4] and in assay [6] was inactive. Besides, the fluorescence, percent of control (lower = inhibition) in assay [2] is 32%. The same compound gave a GTP binding, percent of control in assay [3] of 71.9%. Besides, the GTP binding signal, raw median fluorescence (lower = inhibition) (MCF (arbitrary fluorescence units)) in assay [5] worked out at 186.
As to `O=C(CCc1ccc(S(=O)(=O)NCCc2ccccc2)cc1)Nc1ccc2c(c1)OCO2`, the result in assay [1], in assay [4] and in assay [6] was inactive. The fluorescence, percent of control (lower = inhibition) in assay [2] came out at 52.3%. This compound gave a GTP binding, percent of control in assay [3] of 67.2%. The compound also displayed a GTP binding signal, raw median fluorescence (lower = inhibition) (MCF (arbitrary fluorescence units)) in assay [5] of 212.
`O=C(O)c1nnn(Cc2ccc(Br)cc2)c1C(=O)O`: the compound was called inactive in assay [1], in assay [4] and in assay [6]. Besides, the fluorescence, percent of control (lower = inhibition) in assay [2] turned out to be 58.8%. The compound also came in with a GTP binding, percent of control in assay [3] of 80.4%. For the same compound, in assay [5], the GTP binding signal, raw median fluorescence (lower = inhibition) (MCF (arbitrary fluorescence units)) was found to be 30.6.
For the compound `CCCc1cc(-n2ccnc2)n2c(nc3ccccc32)c1C#N`, the compound was called inactive in assay [1], in assay [4] and in assay [6]. For the same compound, in assay [2], the fluorescence, percent of control (lower = inhibition) is 172%. This compound also returned a GTP binding, percent of control in assay [3] of 195%. This compound also registered a GTP binding signal, raw median fluorescence (lower = inhibition) (MCF (arbitrary fluorescence units)) in assay [5] of 212.
As for `CCCCCCNc1cc2n(c(=O)n1)CCc1cc(OC)c(OC)cc1-2`, the call in assay [1], in assay [4] and in assay [6] was inactive. Also, the fluorescence, percent of control (lower = inhibition) in assay [2] was 44.7%. In assay [3], the GTP binding, percent of control was 104%. The compound further registered a GTP binding signal, raw median fluorescence (lower = inhibition) (MCF (arbitrary fluorescence units)) in assay [5] of 128.
For the compound `c1ccc2[nH]c3cc4ncnc4cc3nc2c1`, the result in assay [1], in assay [4] and in assay [6] was inactive. The fluorescence, percent of control (lower = inhibition) in assay [2] amounted to 31.7%. In assay [3], this compound returned a GTP binding, percent of control of 70.1%. In assay [5], the GTP binding signal, raw median fluorescence (lower = inhibition) (MCF (arbitrary fluorescence units)) turned out to be 189.
With `COc1cccc2c1c(C(=O)O)cn2CCOc1ccccc1C`, the call in assay [1], in assay [4] and in assay [6] was inactive. For the same compound, in assay [2], the fluorescence, percent of control (lower = inhibition) worked out at 58.5%. The compound also came in with a GTP binding, percent of control in assay [3] of 212%. The same compound yielded a GTP binding signal, raw median fluorescence (lower = inhibition) (MCF (arbitrary fluorescence units)) in assay [5] of 55.1.
Take `Cc1ccc(CSCc2ccc(C(=O)O)o2)cc1`: the call in assay [1], in assay [4] and in assay [6] was inactive. Also, the fluorescence, percent of control (lower = inhibition) in assay [2] was 50.3%. In assay [3], this compound had a GTP binding, percent of control of 74.2%. This compound also yielded a GTP binding signal, raw median fluorescence (lower = inhibition) (MCF (arbitrary fluorescence units)) in assay [5] of 28.2.
Turning to `COc1cc(N2CCCC2)c(OC)cc1/C=C(/C#N)c1cccc(F)c1`, the compound was called inactive in assay [1], in assay [4] and in assay [6]. In assay [2], the fluorescence, percent of control (lower = inhibition) is 137%. The compound also yielded a GTP binding, percent of control in assay [3] of 214%. In assay [5], the GTP binding signal, raw median fluorescence (lower = inhibition) (MCF (arbitrary fluorescence units)) came out at 210.
With `CC(C)CCn1c(CN2CCN(Cc3ccccc3)CC2)nc2c1c(=O)n(C)c(=O)n2C`, the call in assay [1], in assay [4] and in assay [6] was inactive. For the same compound, the fluorescence, percent of control (lower = inhibition) in assay [2] is 89.2%. Also, the GTP binding, percent of control in assay [3] came to 165%. For the same compound, the GTP binding signal, raw median fluorescence (lower = inhibition) (MCF (arbitrary fluorescence units)) in assay [5] was 178.
Consider `COc1cc2[nH]c(=S)nc(NC3CCCCCC3)c2cc1OC`, for which the outcome in assay [1], in assay [4] and in assay [6] was inactive. Also, the fluorescence, percent of control (lower = inhibition) in assay [2] was determined as 26.4%. For the same compound, in assay [3], the GTP binding, percent of control came out at 60.9%. In assay [5], this compound had a GTP binding signal, raw median fluorescence (lower = inhibition) (MCF (arbitrary fluorescence units)) of 148.
Regarding `C=CCN1C(=NC(=O)CCCC(=O)O)SC2CS(=O)(=O)CC21` (configuration not stated), the compound was called inactive in assay [1], in assay [4] and in assay [6]. The fluorescence, percent of control (lower = inhibition) in assay [2] came out at 38.3%. In assay [3], this compound displayed a GTP binding, percent of control of 85.7%. Also, in assay [5], the GTP binding signal, raw median fluorescence (lower = inhibition) (MCF (arbitrary fluorescence units)) is 312.
Regarding `CC1=NC(=O)C(N=Nc2ccccc2C(=O)O)N1c1ccccc1` (configuration not stated), the call in assay [1], in assay [4] and in assay [6] was inactive. Also, the fluorescence, percent of control (lower = inhibition) in assay [2] is 28.8%. The compound further had a GTP binding, percent of control in assay [3] of 69.9%. Also, the GTP binding signal, raw median fluorescence (lower = inhibition) (MCF (arbitrary fluorescence units)) in assay [5] came out at 180.

For the origin of these results see PubChem BioAssay.
